Hits are enriched below; roughly 2.4% of the tested compounds scored in any of these assays.
WRN inhibitor – inhibitors of human WRN helicase; 0.46% of 360,000 active; WRN helicase unwinding, fluorescent forked duplex, kinetic; Q14191; Potency, µM (series often up to 114 µM), actives largely listed as inhibitors; AID 651768; further: nearly all actives have a fitted effect of over 55% in size
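Kinetic fluorescence helicase assay: unwinding of a quenched forked DNA duplex (100 nM final) with 2 mM ATP final raises red fluorescence (525/598 nm). Compounds sat 15 min at room temperature with 20 nM WRN beforehand.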
POLI inh – blocks human DNA polymerase iota activity | 1% of 390,000 active | Pol iota fluorescent replication assay, 10 min | AID 588590 | Potency, µM (titrated, usually from 115 µM), most hits filed as inhibitors
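Fluorescent replication assay read twice, at 0 min and 10 min after adding 50 nM (final) substrate. Enzyme (10 nM) and compounds were first incubated 15 min at room temperature; enzyme-free buffer wells were negative controls.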
POLB inh – DNA polymerase beta (human) inhibition; AID 485314; P06746; Potency, µM (titrated, usually from 114 µM), hits mostly inhibitors; 1.3% of 340,000 active; Pol beta primer extension/strand displacement, fluorescence kinetic
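Kinetic readout of DNA synthesis with strand displacement by Pol beta. Compound and 10 nM enzyme sit 15 min at room temperature; 50 nM substrate starts the reaction, read immediately and at 10 min.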
FEN1 inhibitor – inhibitors of human flap endonuclease 1 | P39748 | Recombinant FEN1 flap cleavage, fluorescence, 15 min | Potency, µM (top dose mostly 114 µM), usual class: inhibitors | 0.35% of 390,000 active; further: nearly all actives have a fitted effect of over 65% in size
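Read-out was taken twice, immediately and after 15 min, following addition of 50 nM substrate to 10 nM FEN1 that had sat with test compound for 15 min at room temperature. Curves came from a four-parameter Hill model.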
POLK inh – inhibitors of human DNA polymerase kappa; Q9UBT6; 0.53% of 400,000 active; AID 588579; purified Pol kappa, fluorescent DNA synthesis assay, 10 min; Potency, µM (doses to about 107 µM), actives largely listed as inhibitors
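10 nM Pol kappa preincubated 15 min at room temperature with compounds, then reaction started with substrate at 50 nM final. Fluorescence read kinetically at 0 and 10 min; buffer-only wells served as negative control.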
Pol eta inh – inhibitors of human DNA polymerase eta | Q9Y253 | recombinant Pol eta, fluorescent DNA replication assay | Potency, µM (doses to about 114 µM), actives largely listed as inhibitors | 1.2% of 390,000 active
Target sequence (Q9Y253 whole entry, looked up): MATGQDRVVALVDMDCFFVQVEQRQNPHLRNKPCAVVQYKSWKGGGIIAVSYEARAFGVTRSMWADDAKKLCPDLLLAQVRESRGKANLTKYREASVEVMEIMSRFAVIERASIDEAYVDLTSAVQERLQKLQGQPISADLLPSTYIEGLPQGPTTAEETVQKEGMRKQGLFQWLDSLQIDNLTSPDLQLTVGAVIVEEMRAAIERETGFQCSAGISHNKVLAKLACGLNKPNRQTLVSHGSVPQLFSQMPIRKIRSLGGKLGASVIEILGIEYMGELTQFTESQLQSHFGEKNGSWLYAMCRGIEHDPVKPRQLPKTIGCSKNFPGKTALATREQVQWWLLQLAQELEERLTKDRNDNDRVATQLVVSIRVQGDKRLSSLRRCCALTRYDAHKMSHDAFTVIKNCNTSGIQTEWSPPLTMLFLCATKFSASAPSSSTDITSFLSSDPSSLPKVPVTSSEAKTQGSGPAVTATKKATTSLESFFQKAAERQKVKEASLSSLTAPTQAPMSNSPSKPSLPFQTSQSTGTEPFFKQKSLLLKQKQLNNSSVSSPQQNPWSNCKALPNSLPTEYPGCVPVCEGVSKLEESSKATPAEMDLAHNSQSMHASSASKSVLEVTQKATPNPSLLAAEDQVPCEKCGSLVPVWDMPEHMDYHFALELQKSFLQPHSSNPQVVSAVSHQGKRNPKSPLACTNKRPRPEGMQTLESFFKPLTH
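Pol eta (10 nM) was preincubated with compounds for 15 min at room temperature, after which fluorescent replication substrate (50 nM final) was added to start the reaction. Fluorescence was read kinetically at 0 and 10 min.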
Hits are given with their value; – = inactive; ? = inconclusive; · = not tested or not shown; ! = a repeat was not active; [ ] = remark or other dose. The call rests on the fitted dose curve; in most records, active means well fitted curve in the direction sought with a large enough effect; inconclusive means small, poorly fitted or top-dose-only effect, or another doubt; inactive means no such curve, though single readings can be large; an effect the other way counts as inactive or inconclusive.

SMILES	WRN inhibitor	POLI inh	POLB inh	FEN1 inhibitor	POLK inh	Pol eta inh
COc1ccc2[nH]c3c(NCc4ccco4)ncnc3c2c1	–	79µM!	?	?	–	?
CC1(C#CC[N+]2(C)CCCCC2)CCC2C(O1)c1ccccc1OC2(C)C (stereo not given)	–	40µM	–	–	–	–
O=C(O)c1cccc(Cn2c(Cl)c(/C=N/NC(=O)c3ccccc3Cl)sc2=O)c1	–	–	–	–	–	–
CC(=O)NC1C(=O)N(CCN2CCOCC2)c2ccc(F)cc21 (stereo not given)	–[11.6 µM]	?	–	50.1µM	–	?
NC(Cc1cc(I)c(Oc2ccc(O)c(I)c2)c(I)c1)C(=O)O (stereo not given)	·	·	·	·	–	·
O=[N+]([O-])c1c(NCCCO)cc(SCc2ccco2)c2nonc12	–	–	50µM	?	–	–
Cn1c(=O)n(CCCc2ccccc2)c(=O)c2c1nc1n2CCN1c1ccc(F)cc1	·	–	?	–	–	–
Cn1c(NC(=O)c2ccc(F)cc2)nc2ccccc21	–[11.6 µM]	89µM	–	–	–	–
COc1cc(OC)c(OC)cc1/C=N/NC(=O)c1cc(-c2cccn2C)n[nH]1	–	–	–	–	–	–
CCOCCn1c(=O)c2c(nc3n2CCN3c2ccc(C)c(C)c2)n(C)c1=O	·	?	20µM	–	–	–
CCOc1ccc(C(=O)Nc2ccc(-c3nc4cc(CC)ccc4o3)cc2)cc1	·	89.1µM	–	–	–	–
CC(/C=C/C1(O)C(C)CC(O)CC1(C)C)OC1OC(CO)C(O)C(O)C1O (stereo not given)	–	?	25µM	?	56µM	35µM
CC(=O)c1sc2nsc(SCCN3CCCC3)c2c1N	?	17.8µM	–	–	–	–
Cc1ccc2c(c1)C1C=CCC1C(C(=O)O)N2 (stereo not given)	·	·	3.55µM	·	·	·
c1ccc(SSc2ccccn2)nc1	22.4µM	?	·	?	–	–
Clc1ccc2c(N/N=C/c3cccc(Br)c3)ccnc2c1	–	–	31.6µM	–	–	–
Cc1cccc(Cc2c(C)nc3nc(SCc4cccc(F)c4)nn3c2C)c1	·	–	–	–	–	–
Cc1ccc(OCC(=O)Nc2cc(C(=O)O)cc(C(=O)O)c2)cc1C	79µM	–	–	–	–	–
O=C(COc1cccc2cccnc12)N/N=C/c1ccccc1O	?	–	31.6µM	–	–	–
COc1ccc2nc(NC(=O)c3cc(=O)c4cc(C)c(C)cc4o3)sc2c1	·	–	–	–	–	–
C#CCOCCOCCOCCNc1nc(N2CCN(C(=O)C(Cc3cc4ccccc4[nH]3)n3cc(C(N)C(C)CC)nn3)CC2)nc(N2CCN(C(=O)C(Cc3cc4ccccc4[nH]3)n3cc(C(N)C(C)CC)nn3)CC2)n1 (stereo not given)	–	?	20µM	?	–	–
COc1ccccc1/C=C/C=N/NC(=O)c1ccc2nc[nH]c2c1	·	·	35µM	·	·	·
CCCCN(Cc1cc2ccccc2[nH]c1=O)C(=O)c1cccc(Cl)c1	·	–	–	–	–	–
Cc1ccccc1CSc1nnc(NC(=O)Cc2cccs2)s1	–	–	22.4µM	–	–	?
C#CCOCCOCCOCCNc1nc(N2CCN(C(=O)CCCCCCCCCCNC(=O)Cn3cc(CCCCCN)nn3)CC2)nc(N2CCN(C(=O)CCCCCCCCCCNC(=O)Cn3cc(C[C@@H](C)O)nn3)CC2)n1	25.1µM	–	·	79.4µM	–	?
SMILES	WRN inhibitor	POLI inh	POLB inh	FEN1 inhibitor	POLK inh	Pol eta inh
Cc1cc(NC(=O)Cn2nc(-c3cccs3)ccc2=O)cc(C)c1Br	–	–	–	–	–	–
CS(=O)(=O)c1ccc2nc(NC(=O)c3ccc(=O)[nH]c3)sc2c1	–	50.1µM	–	–	–	50.1µM
COc1ccc(NC(=S)NC(=O)/C=C/c2ccco2)cc1	–	–	?	–	–	–
CCOC(=O)c1c(SCC(=O)Nc2cc(Cl)cc(Cl)c2)nc(=O)[nH]c1C	·	–	–	–	–	–
CCc1cccc(C)c1NC(=O)Cn1ccn(-c2ccc(F)cc2)c(=O)c1=O	·	–	–	–	–	–
O=c1c2ccccc2oc2ccc(-c3ccoc3)cc12	·	14.1µM	·	?	?	·
COc1cc(-c2cc(=O)c3c(C)cc(O)cc3o2)cc(OC)c1OC	–	–	·	–	–	?
Cc1cc2ccc(=O)oc2cc1OC[C@@H](O)C(C)(C)O	·	·	·	·	–[19.4 µM]	·
CC(C)(C)n1ncc2c(=O)n(Cc3ccc(C#N)cc3)cnc21	·	?	·	–	?	·
CC(=O)Nc1ccccc1-c1nc2ccccc2n(CC(=O)Nc2cccc(C)c2C)c1=O	·	–	–	–	–	–
CCC1=NN2C(=N)/C(=C\c3cccn3-c3ccc(Br)cc3)C(=O)N=C2S1	–	?	–	16µM	–	–
